Measurements taken from PubChem BioAssay.
The source made the active and inactive calls. Unless noted, how the calls were made is not given here.

Columns and labels:
[1] = test system: Wnt5a (protein binding on small-molecule microarray); test: small molecules binding Wnt5a protein – biophysical, small-molecule microarray, 635/667 nm fluorescence, primary screen (AID 1142); conditions: 635 nm fluorescence, higher = more signal;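 further: fluorescence read at 667 nm with signal to noise per printed feature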
[2] = ATP-based viability of Huh7 replicon cells – cell-based, CellTiter-Glo luminescence, basal, 48 h, cytotoxicity control for HCV replication inhibitor project, primary screen (AID 1143); conditions: higher = more signal, called active from +8 up or from −8 down;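 further: Huh7 hepatoma cells carrying a hepatitis C replication reporter with no stimulus; test concentration not given here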
[3] = Pseudomonas biofilm growth suppression – PAO1 strain, BacTiter-Glo luminescence, LB-PBS, primary screen (AID 1144); conditions: P. aeruginosa PAO1 biofilm, 12 h, higher = more signal
[4] = basal CRE-LacZ reporter activity in PC12 – cell-based, unstimulated, primary screen (AID 1145); conditions: no forskolin, luminescence, 4.5 h, higher = more signal, called active from +8 up or from −8 down
[5] = forskolin-driven CRE-LacZ activity in PC12 – cell-based, CRE-LacZ reporter, forskolin-stimulated, primary screen (AID 1146); conditions: luminescence, 4.5 h, higher = more signal, called active from +8 up or from −8 down;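 further: PC12 cells with 6xCRE LacZ reporter stimulated by forskolin 10 µM; beta-galactosidase reporter signal reflecting CREB driven transcription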
[6] = target: Streptavidin (Streptomyces avidinii) (UniProt P22629); test: compounds binding control protein streptavidin – biophysical, small-molecule microarray, 635/667 nm fluorescence, artefact control for SMM compound annotation, primary screen (AID 1147); conditions: higher = more signal;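 further: signal reflects streptavidin binding to arrayed compounds as a control protein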
[7] = probe aInhba binding on compound microarray – biochemical, small-molecule microarray, 635/667 nm fluorescence, primary screen (AID 1148); conditions: higher = more signal;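 further: score merges 667nm spot fluorescence with signal-to-noise for antibody binding to printed compounds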
Torsin-1A (Homo sapiens) [8] = target: Torsin-1A (Homo sapiens) (UniProt O14656); test: TOR1A wild-type binding on microarray – cell lysate, small-molecule microarray, lysate, 635/667 nm, primary screen (AID 1149); conditions: COS7 hTOR1A-WT lysate, 635 nm fluorescence, higher = more signal
Torsin-1A (Homo sapiens) [9] = target: Torsin-1A (Homo sapiens) (UniProt O14656); test: torsin A mutant lysate binding on microarrays – cell lysate, small-molecule microarray, COS7 lysate, 635/667 nm fluorescence, primary screen (AID 1150); conditions: COS7 hTOR1A mutant lysate, 635 nm fluorescence, higher = more signal;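 further: score pools 667 nm emission and signal to noise measuring lysate protein binding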
[10] = test system: Sonic hedgehog protein (Shh); test: Sonic hedgehog microarray binding compounds – biochemical, small-molecule microarray, 635/667 nm fluorescence, primary screen (AID 1151); conditions: 635 nm fluorescence, higher = more signal;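 further: Shh protein binding to compounds spotted on small-molecule microarray slides; score combines spot fluorescence intensity with signal-to-noise across triplicate slides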

Chain of Streptavidin (Streptomyces avidinii) (P22629 whole entry, looked up): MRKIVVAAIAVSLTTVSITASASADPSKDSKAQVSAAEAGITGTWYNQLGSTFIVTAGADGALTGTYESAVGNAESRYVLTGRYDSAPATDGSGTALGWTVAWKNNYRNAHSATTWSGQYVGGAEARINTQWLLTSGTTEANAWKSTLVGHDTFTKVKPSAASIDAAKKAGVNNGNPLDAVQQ
Chain of Torsin-1A (Homo sapiens) (O14656 whole entry, looked up): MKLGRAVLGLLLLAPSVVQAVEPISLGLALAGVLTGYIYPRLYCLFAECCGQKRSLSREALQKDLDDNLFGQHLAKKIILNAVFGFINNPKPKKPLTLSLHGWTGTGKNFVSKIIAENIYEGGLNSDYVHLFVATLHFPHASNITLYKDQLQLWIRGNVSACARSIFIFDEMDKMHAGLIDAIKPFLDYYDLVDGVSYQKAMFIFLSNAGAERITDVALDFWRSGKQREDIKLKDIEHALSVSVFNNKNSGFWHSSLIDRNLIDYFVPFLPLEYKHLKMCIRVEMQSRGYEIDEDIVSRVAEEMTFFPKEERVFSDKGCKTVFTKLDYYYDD

Row | SMILES | composite z-score [1] | z-score [2] | z-score [3] | z-score [4] | z-score [5] | composite z-score [6] | composite z-score [7] | composite z-score (Torsin-1A (Homo sapiens) [8]) | composite z-score (Torsin-1A (Homo sapiens) [9]) | composite z-score [10]
1 | CNS(=O)(=O)c1ccc(C)cc1 | 0.365 | -1.48 (inactive) | -0.307 (inactive) | -0.0576 (inactive) | -0.391 (inactive) | 0.385 | -0.231 | 0.293 | 0.371 | 0.962
2 | COCCOC(=O)N1C(=O)[C@@]2(c3cc(C#Cc4ccc(OC)cc4)ccc31)[C@H](c1ccccc1OCCO)N1[C@H](c3ccccc3)[C@H](c3ccccc3)OC(=O)[C@H]1[C@@H]2C(=O)NC[C@H](O)c1ccccc1 | 0.609 | -3.23 (inactive) | -0.436 (inactive) | -0.602 (inactive) | -0.0611 (inactive) | 0.115 | 0.143 | 0.175 | 0.525 | 2.21
3 | COC(=O)[C@@]1(Cc2ccc(F)cc2)[C@H]2c3cc(C(=O)N(C)C)n(Cc4ccc(Cl)c(C(F)(F)F)c4)c3C[C@H]2CN1C(=O)c1ccccc1 | 0.156 | -2.95 (inactive) | 0.44 (inactive) | 1.34 (inactive) | 0.778 (inactive) | 2.37 | 0.588 | 0.146 | 0.751 | -0.823
4 | CC(C)[Si]1(C(C)C)O[C@@H](c2ccccc2)c2cc(-c3ccc(-c4ccc(Cl)c(Cl)c4)o3)nc(-c3ccccc3)c21 | -0.0503 | -0.62 (inactive) | 0.115 (inactive) | -1.12 (inactive) | 2.02 (inactive) | 0.105 | -0.0044 | -0.118 | 0.261 | 0.15
5 | NC(=O)NCC#Cc1ccc2c(c1)[C@]1(C(=O)N2)[C@H](C(N)=O)[C@H]2C(=O)O[C@H](c3ccccc3)[C@H](c3ccccc3)N2[C@@H]1c1ccc(O)cc1 | 0.0344 | -0.0803 (inactive) | -0.00225 (inactive) | 0.712 (inactive) | -0.0696 (inactive) | -0.104 | 1.34 | 0.2 | 1 | -0.41
6 | COCCOC(=O)N1C(=O)[C@@]2(c3cc(C#CC4(O)CCCCCC4)ccc31)[C@H](c1ccccc1OCCO)N1[C@H](c3ccccc3)[C@H](c3ccccc3)OC(=O)[C@H]1[C@@H]2C(=O)N1CCN(c2ncccn2)CC1 | 0.839 | -1.86 (inactive) | -0.354 (inactive) | 0.155 (inactive) | 0.411 (inactive) | 0.356 | 0.153 | 0.456 | 0.699 | 0.678
7 | COC(=O)c1c(CC[C@@H](CO)NC(=O)NCCn2cc(C3(O)CCCC3)nn2)oc(C(C)=O)c1C(=O)OC | -0.344 | -0.177 (inactive) | 0.699 (inactive) | 0.978 (inactive) | -0.194 (inactive) | 0.102 | -0.203 | -0.0395 | 0.105 | -0.303
8 | O=C(NCCN1CCOCC1)C1N=C(c2ccc(OCCCO)cc2)N(c2ccccc2)O1 (stereo not given) | 0.889 | 0.213 (inactive) | 1.27 (inactive) | 1.78 (inactive) | 0.552 (inactive) | 0.284 | 0.0219 | 1.86 | 2.3 | 1.42
9 | COCCOC(=O)N1C(=O)[C@@]2(c3cc(C#CCC(C(=O)OC)C(=O)OC)ccc31)[C@H](C(=O)N1CCN(c3ncccn3)CC1)[C@H]1C(=O)O[C@H](c3ccccc3)[C@H](c3ccccc3)N1[C@@H]2c1ccccc1OCCO | 0.833 | -3.78 (inactive) | 1.13 (inactive) | -0.337 (inactive) | -0.374 (inactive) | 0.39 | 0.326 | 0.135 | 0.579 | 2.19
10 | C=CC[C@]1(C(=O)NCc2ccccc2)N=C(c2ccc(OCCCO)cc2)O[C@H]1c1ccccc1N=[N+]=[N-] | 0.713 | -3.2 (inactive) | -0.00841 (inactive) | 1.49 (inactive) | -0.967 (inactive) | 2.21 | -0.0468 | 0.818 | 0.787 | -0.231
11 | COc1ccc(CCNC(=O)[C@@]2(Sc3ccc(C)cc3)CC(=O)N(C3Cc4ccccc4C3)[C@@H]2c2ccc(CO)cc2I)cc1 | -0.234 | -1.23 (inactive) | 0.74 (inactive) | 0.649 (inactive) | 1.82 (inactive) | -0.814 | -0.196 | -0.27 | 0.0598 | -0.862
12 | CC(C)=CCN[C@H](CO)c1ccccc1 | -0.249 | -3.85 (inactive) | -0.0678 (inactive) | -1.05 (inactive) | 0.0877 (inactive) | 0.0079 | 0.102 | -0.801 | 0.324 | 0.627
13 | O=C1C[C@@](C(=O)NCC(F)(F)F)(c2ccc([N+](=O)[O-])cc2)[C@@H](c2ccc(CO)cc2I)N1C1CCCCC1 | 0.318 | -4.26 (inactive) | -0.148 (inactive) | 0.558 (inactive) | -0.503 (inactive) | 0.514 | -0.0421 | 0.281 | 0.35 | 0.491
14 | COC(=O)[C@@]1(Cc2ccc(OC)cc2)[C@H]2c3cc(C(=O)N4CCCC4)n(CCN4CNCC4=O)c3C[C@H]2CN1C(=O)c1ccccc1 | 2.12 | -0.508 (inactive) | -0.12 (inactive) | 0.201 (inactive) | -0.0971 (inactive) | -0.002 | 1.59 | 0.294 | 0.0178 | -1.14
